From PubChem BioAssay (EPA / NIEHS)
Active and inactive are the calls of the source. How the source made its calls: active means hit-call score of the fitted dose curve at least 0.9, where 1 is the maximum; inactive means score below 0.9.

What was measured:
Settings in all cases: mRNA level, 48 h; actives raise or lower the signal
[1] = read-out: Broad substrate specificity ATP-binding cassette transporter ABCG2 (Homo sapiens) (UniProt Q9UNQ0); experiment: LTEA_HepaRG_ABCG2: Life Technologies and Expression Analysis (LTEA) Assay for ABC Transporter (ABCG2) using HepaRG (AID 2283465)
Method in brief: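 HepaRG, 48 h exposure, 8-pt half-log series from 100 uM, 0.5% DMSO vehicle, duplicates. Readout: ABCG2 transcript by qRT-PCR (Fluidigm array), housekeeping-normalized; bidirectional curve fit relative to DMSO baseline.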

[2] = read-out: ATP-citrate lyase (ACLY), ACLY (gene 47); experiment: LTEA_HepaRG_ACLY: Life Technologies and Expression Analysis (LTEA) Assay for ATP-citrate lyase (ACLY) using HepaRG (AID 2283466)
Method in brief: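 qRT-PCR readout of ACLY transcript after 48 h chemical treatment of HepaRG cells; expression normalized to three housekeeping genes. Eight-point half-log series, highest 100 uM, 0.5% DMSO vehicle. Gain or loss fitted against DMSO baseline.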

[3] = read-out: Peroxisomal acyl-coenzyme A oxidase 1 (ACOX1) gene, ACOX1 (gene 51); experiment: LTEA_HepaRG_ACOX1: Life Technologies and Expression Analysis (LTEA) Assay for Peroxisomal acyl-coenzyme A oxidase 1 (ACOX1) gene using HepaRG (AID 2283467)
Method in brief: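 HepaRG, 48 h chemical exposure, 8-pt half-log series from 100 uM top, 0.5% DMSO vehicle, duplicates. Readout: ACOX1 mRNA by Fluidigm qRT-PCR, housekeeping-normalized; bidirectional fit vs DMSO baseline.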

[4] = read-out: Alkaline Phosphatase, Placental (ALPP) gene, ALPP (gene 250); experiment: LTEA_HepaRG_ALPP: Life Technologies and Expression Analysis (LTEA) Assay for Alkaline Phosphatase, Placental (ALPP) gene using HepaRG (AID 2283468);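 on AC50: differentiated human HepaRG liver cells in serum-free induction medium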
Method in brief: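 ALPP transcript level, measured by qRT-PCR and normalized to three housekeeping genes (ACTB, GAPDH, POLR2A), after 48 h dosing of differentiated HepaRG in serum-free induction medium. Top concentration 100 uM with half-log dilutions (8 points, 0.5% DMSO, duplicates); bidirectional fitting relative to DMSO.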

[5] = read-out: Bcl-2 (BAD) gene, BAD (gene 572); experiment: LTEA_HepaRG_BAD: Life Technologies and Expression Analysis (LTEA) Assay for Bcl-2 (BAD) gene using HepaRG (AID 2283469)
Method in brief: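 HepaRG, 48 h exposure, 8-pt half-log curve from 100 uM in 0.5% DMSO, duplicates. Readout: TaqMan qRT-PCR for BAD mRNA, housekeeping-normalised (ACTB/GAPDH/POLR2A); gain or loss fitted against DMSO baseline.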

[6] = read-out: Bcl-2 (BAX) gene, BAX (gene 581); experiment: LTEA_HepaRG_BAX: Life Technologies and Expression Analysis (LTEA) Assay for Bcl-2 (BAX) gene using HepaRG (AID 2283470)
Method in brief: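 qRT-PCR read-out of BAX mRNA, normalized to three housekeeping genes, after 48 h chemical exposure of human HepaRG cells in serum-free induction medium; eight-point half-log series, top 100 uM, 0.5% DMSO vehicle; bidirectional fit versus DMSO.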

[7] = read-out: adenosine kinase (ADK) gene, ADK (gene 132); experiment: LTEA_HepaRG_ADK: Life Technologies and Expression Analysis (LTEA) Assay for adenosine kinase (ADK) gene using HepaRG (AID 2283471)
Method in brief: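 ADK expression quantified by qRT-PCR, normalised to three housekeeping genes, after 48 h exposure of HepaRG cells to eight concentrations (top 100 uM, half-log steps, duplicate, 0.5% DMSO). Up- or down-regulation fitted relative to vehicle.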

[8] = read-out: Alpha-fetoprotein (AFP) gene, AFP (gene 174); experiment: LTEA_HepaRG_AFP: Life Technologies and Expression Analysis (LTEA) Assay for Alpha-fetoprotein (AFP) gene using HepaRG (AID 2283472)
Method in brief: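 qRT-PCR (Fluidigm TaqMan) readout of AFP transcript, normalized to three housekeeping genes, fitted bidirectionally against 0.5% DMSO baseline. HepaRG cells received chemicals for 48 h in serum-free induction medium, top concentration 100 uM, half-log steps.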

[9] = read-out: BCL2L11 (gene 10018); experiment: LTEA_HepaRG_BCL2L11: Life Technologies and Expression Analysis (LTEA) Assay for Bcl-2 (BCL2L11) gene using HepaRG (AID 2283473)
Method in brief: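 BCL2L11 transcript levels are measured by Fluidigm qRT-PCR, normalized to three housekeeping genes. HepaRG cultures were plated 48 h, then treated 48 h with test chemical (top 100 uM, half-log, 0.5% DMSO vehicle); curves were fitted bidirectionally against DMSO.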

[10] = read-out: Apolipoprotein A-V (APOA5) gene, APOA5 (gene 116519); experiment: LTEA_HepaRG_APOA5: Life Technologies and Expression Analysis (LTEA) Assay for Apolipoprotein A-V (APOA5) gene using HepaRG (AID 2283474)
Method in brief: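 APOA5 transcript levels were quantified by qRT-PCR, normalized to three housekeeping genes, after 48 h chemical treatment of HepaRG cells (8 points, 100 uM maximum, half-log steps, 0.5% DMSO). Curves fitted in both directions against vehicle.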

Chain of Broad substrate specificity ATP-binding cassette transporter ABCG2 (Homo sapiens) (Q9UNQ0 whole entry, looked up): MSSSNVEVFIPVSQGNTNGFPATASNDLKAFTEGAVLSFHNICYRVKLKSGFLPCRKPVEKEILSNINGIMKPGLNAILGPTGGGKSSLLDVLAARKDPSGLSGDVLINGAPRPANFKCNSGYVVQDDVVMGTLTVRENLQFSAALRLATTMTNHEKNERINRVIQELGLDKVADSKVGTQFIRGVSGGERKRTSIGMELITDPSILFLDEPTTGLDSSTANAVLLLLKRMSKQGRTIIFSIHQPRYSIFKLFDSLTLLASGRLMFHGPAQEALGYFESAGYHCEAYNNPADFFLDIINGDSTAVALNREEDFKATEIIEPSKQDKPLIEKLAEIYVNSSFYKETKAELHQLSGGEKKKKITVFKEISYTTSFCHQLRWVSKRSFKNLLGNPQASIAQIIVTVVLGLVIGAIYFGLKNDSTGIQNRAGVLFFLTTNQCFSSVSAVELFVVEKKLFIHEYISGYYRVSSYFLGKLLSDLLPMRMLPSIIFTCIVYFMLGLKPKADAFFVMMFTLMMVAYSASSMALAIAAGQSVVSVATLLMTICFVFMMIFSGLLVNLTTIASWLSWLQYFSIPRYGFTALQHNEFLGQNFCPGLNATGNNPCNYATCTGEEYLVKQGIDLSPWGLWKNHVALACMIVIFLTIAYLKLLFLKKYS

SMILES | outcome [1] | outcome [2] | outcome [3] | outcome [4] | outcome [5] | outcome [6] | outcome [7] | outcome [8] | outcome [9] | outcome [10] | AC50 [2] | AC50 [3] | AC50 [4] | AC50 [6] | AC50 [8] | AC50 [9] | AC50 [10] | AC50 [1] | AC50 [7]
OCC(CO)(CBr)CBr | inactive | inactive | inactive | inactive | inactive | inactive | inactive | inactive | inactive | inactive | – | – | – | – | – | – | – | – | –
CC(=O)Nc1ccc(O)cc1 | inactive | inactive | inactive | inactive | inactive | inactive | inactive | inactive | inactive | inactive | – | – | – | – | – | – | – | – | –
O=C(CCCN1CCC(O)(c2ccc(Cl)cc2)CC1)c1ccc(F)cc1 | inactive | – | – | – | inactive | – | inactive | – | inactive | inactive | 32 µM (active) | 67 µM (active) | 36 µM (active) | 81.1 µM (active) | 67.8 µM (active) | – | – | – | –
CCCCC(CC)C(=O)O (stereo not drawn) | inactive | inactive | inactive | inactive | inactive | inactive | inactive | inactive | inactive | inactive | – | – | – | – | – | – | – | – | –
Cc1[nH]nc2c1N=C(c1ccccc1Cl)c1cc([N+](=O)[O-])ccc1N2 | inactive | inactive | – | – | inactive | – | inactive | – | – | – | – | 20.1 µM (active) | 1.59 µM (active) | 3.85 µM (active) | 4.36 µM (active) | 2.82 µM (active) | 9.84 µM (active) | – | –
O=C1NS(=O)(=O)c2ccccc21 | inactive | inactive | inactive | inactive | inactive | inactive | inactive | inactive | inactive | inactive | – | – | – | – | – | – | – | – | –
N=C(N)c1ccc(OCCCCCOc2ccc(C(=N)N)cc2)cc1 | – | – | – | inactive | inactive | – | – | – | – | – | 35.9 µM (active) | 29 µM (active) | – | 6.28 µM (active) | 7.45 µM (active) | 3.64 µM (active) | 11.4 µM (active) | 2.79 µM (active) | 30.5 µM (active)
CS(=O)(=O)c1ccc([C@@H](CC2CCCC2)C(=O)Nc2cnccn2)cc1Cl | – | inactive | inactive | – | inactive | – | inactive | – | inactive | – | – | – | 81.2 µM (active) | 41.3 µM (active) | 69.8 µM (active) | – | 71.2 µM (active) | 12.8 µM (active) | –
O=C(c1ccccc1)c1ccccc1 | inactive | inactive | inactive | inactive | inactive | inactive | inactive | inactive | inactive | inactive | – | – | – | – | – | – | – | – | –
CCCCCCCCCCCCCCC | inactive | inactive | inactive | inactive | inactive | inactive | inactive | inactive | inactive | inactive | – | – | – | – | – | – | – | – | –
CN(Cc1cnc2nc(N)nc(N)c2n1)c1ccc(C(=O)N[C@@H](CCC(=O)O)C(=O)O)cc1 | inactive | inactive | – | inactive | inactive | inactive | inactive | – | inactive | inactive | – | – | – | – | 0.231 µM (active) | – | – | – | –
CCC(C)c1ccccc1O (stereo not drawn) | inactive | – | inactive | inactive | inactive | inactive | inactive | inactive | inactive | inactive | – | – | – | – | – | – | – | – | –
CCCCC=O | inactive | inactive | inactive | inactive | inactive | inactive | inactive | inactive | inactive | inactive | – | – | – | – | – | – | – | – | –
CN(C)CCOC(c1ccccc1)c1ccccc1 | inactive | – | inactive | inactive | inactive | inactive | inactive | – | inactive | inactive | 81.6 µM (active) | – | – | – | 73.9 µM (active) | – | – | – | –
CCCCc1oc2ccccc2c1C(=O)c1cc(I)c(OCCN(CC)CC)c(I)c1 | – | – | inactive | – | inactive | – | inactive | – | inactive | – | 59.4 µM (active) | – | 22.8 µM (active) | 65.2 µM (active) | 11.9 µM (active) | – | 61.6 µM (active) | 61 µM (active) | –
CCCCCCCCCCCCOS(=O)(=O)O | inactive | inactive | inactive | inactive | inactive | – | inactive | – | inactive | inactive | – | – | – | 50 µM (active) | 77.7 µM (active) | – | – | – | –
